Measurements as given in PubChem BioAssay (EPA / NIEHS).
“And” between values parts separate entries of the source, which are not always exact repeats. Identical values can stand only once. The source holds several records for some structures; these can differ, active in one and inactive in another. The source made the active and inactive calls. Rule for the calls: active = hit-call score of the fitted dose curve at least 0.9, where 1 is the maximum; inactive = score below 0.9.

Assays:
[1] = ATG_M_61_CIS: Attagene CIS-FACTORIAL HepG2 Assay for M61 Transcription Factor (Internal Marker) (AID 2282937); conditions: HepG2 Attagene CIS-FACTORIAL M61 internal marker reporter; actives raise or lower the signal
Summary of the method: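 Human liver HepG2, transient MRTU transfection (cis promoter elements), 24 h compound. Total RNA → oligo(dT) RT → PCR → FAM label → HpaI → CE. Internal background marker; bidirectional fitting, DMSO = baseline.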

[2] = ATG_EGR_CIS: Attagene CIS-FACTORIAL HepG2 Assay for human Early Growth Response 1 (EGR1) (AID 2282938); conditions: HepG2 Attagene CIS-FACTORIAL EGR reporter mRNA; actives raise or lower the signal
Summary of the method: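 Transient transfection of human HepG2 with multiple cis-regulated reporter units, chemical exposure 24 h, total RNA isolated. Reverse transcription, PCR, fluorescent labelling and capillary electrophoresis quantify reporter transcripts; activity fitted bidirectionally against DMSO.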

[3] = ATG_M_19_CIS: Attagene CIS-FACTORIAL HepG2 Assay for M19 Transcription Factor (Internal Marker) (AID 2282939); conditions: HepG2 Attagene CIS-FACTORIAL M19 internal marker reporter; actives raise or lower the signal
Summary of the method: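 Background-control endpoint from a multiplexed HepG2 reporter panel. Cells carrying cis-regulated reporter constructs are treated 24 h, then reporter transcripts are amplified, fluorescently labelled and sized by capillary electrophoresis. DMSO defines baseline.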

[4] = ATG_ERE_CIS: Attagene CIS-FACTORIAL HepG2 Assay for Estrogen Response Element (ERE) (AID 2282940); conditions: HepG2 ERE cis-reporter, Attagene RNA transcript; actives raise or lower the signal
Summary of the method: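 Cells used were human hepatoma HepG2, transfected with multiple reporter transcription units under cis-regulatory promoters. Reporter mRNA, read 24 h post-dosing via fluorescent RT-PCR products on capillary electrophoresis, was fitted bidirectionally relative to DMSO.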

[5] = ATG_Ets_CIS: Attagene CIS-FACTORIAL HepG2 Assay for human Erythroblast Transformation Specific (ETS) (AID 2282941); conditions: HepG2 ETS cis-reporter transcription, actives raise or lower the signal
Summary of the method: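 HepG2 cells transiently transfected with cis-promoter reporter transcription units were dosed for 24 h; reporter mRNA was measured by RT-PCR, 6-FAM primer extension, HpaI digestion and capillary electrophoresis, with bidirectional fitting against DMSO baseline.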

[6] = molecular target: Hepatocyte nuclear factor 3-beta (Homo sapiens) (UniProt Q9Y261); assay: ATG_FoxA2_CIS: Attagene CIS-FACTORIAL HepG2 Assay for human Forkhead box A2 (FOXA2) (AID 2282942); conditions: HepG2 cis-reporter transcription factor activity, 24 h; actives raise or lower the signal
Summary of the method: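 Transient MRTU transfection of HepG2 liver cells; 24 h treatment; total RNA → oligo(dT) RT → PCR → FAM primer extension → HpaI cut → CE. Bidirectional fit vs DMSO.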

[7] = ATG_FoxO_CIS: Attagene CIS-FACTORIAL HepG2 Assay for human Forkhead box O (FoxO) (AID 2282943); conditions: HepG2 Attagene cis-reporter, FoxO element, mRNA; actives raise or lower the signal
Summary of the method: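 Human hepatoma HepG2 cells carry transiently introduced reporter transcription units controlled by cis promoter elements. Chemical treatment lasted 24 h, and mRNA signal was compared with DMSO.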

[8] = ATG_GATA_CIS: Attagene CIS-FACTORIAL HepG2 Assay for human GATA Binding Protein (AID 2282944); conditions: HepG2 GATA cis-element reporter, Attagene multiplex mRNA; actives raise or lower the signal
Summary of the method: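 Endogenous transcription factor activity was captured through cis-promoter-driven reporters in transfected HepG2 cells. After 24 h exposure, reporter transcripts were quantified by RT-PCR with fluorescent capillary electrophoresis, and responses fitted both directions against DMSO.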

[9] = molecular target: Bile acid receptor (Homo sapiens) (UniProt Q96RI1); assay: ATG_IR1_CIS: Attagene CIS-FACTORIAL HepG2 Assay for human Nuclear Receptor Subfamily 1 Group H Member 4 (NR1H4), IR1 submotif (AID 2282946); conditions: IR1 reporter transcription, actives raise or lower the signal
Summary of the method: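 Cells (human HepG2) carry transiently transfected cis-promoter reporter transcription units. Compounds are incubated 24 h, total RNA is reverse-transcribed and amplified, and labelled fragments are resolved by capillary electrophoresis. Curves use DMSO as baseline.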

[10] = ATG_GRE_CIS: Attagene CIS-FACTORIAL HepG2 Assay for human Glucocorticoid Response Elements (GRE) (AID 2282947); conditions: HepG2 GRE cis-reporter, Attagene multiplex mRNA; actives raise or lower the signal
Summary of the method: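 Assay uses human hepatoma HepG2 cells transfected with cis-promoter reporter units, exposed 24 h. mRNA from reporters detected by RT-PCR plus capillary electrophoresis; DMSO serves as negative control and baseline.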

[11] = ATG_ISRE_CIS: Attagene CIS-FACTORIAL HepG2 Assay for human Interferon Regulatory Factor 1 (IRF1) binding to an Interferon-Stimulated Response Element (ISRE) (AID 2282948); conditions: HepG2 ISRE cis-reporter (Attagene), mRNA transcription readout; actives raise or lower the signal
Summary of the method: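 HepG2 cells transiently transfected with multiplexed cis-promoter reporter units; after 24 h compound exposure, reporter mRNA quantified by RT-PCR, FAM labelling, HpaI digestion and capillary electrophoresis. Bidirectional fit versus DMSO baseline.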

[12] = ATG_M_32_CIS: Attagene CIS-FACTORIAL HepG2 Assay for M32 Transcription Factor (Internal Marker) (AID 2282949); conditions: HepG2 Attagene cis-factorial M32 reporter, mRNA; actives raise or lower the signal;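 note: background control marker of the multiplexed CIS panel rather than a real target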
Summary of the method: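 Internal background marker read-out: RT-PCR/capillary electrophoresis fluorescence of reporter transcripts from transiently transfected HepG2 cells after 24 h chemical exposure. Activity fitted bidirectionally relative to DMSO negative control.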

[13] = molecular target: Hypoxia-inducible factor 1-alpha (Homo sapiens) (UniProt Q16665); assay: ATG_HIF1a_CIS: Attagene CIS-FACTORIAL HepG2 Assay for human Hypoxia Inducible Factor 1 (HIF1A) (AID 2282951); conditions: HepG2 Attagene cis-factorial HIF1a reporter transcription; actives raise or lower the signal
Summary of the method: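 Transient MRTU transfection of human HepG2 liver cells, 24 h compound treatment, then total RNA isolation, oligo(dT) reverse transcription, PCR amplification, fluorescent labelling and capillary electrophoresis of reporter fragments. Gain or loss relative to DMSO.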

[14] = molecular target: Heat shock factor protein 1 (Homo sapiens) (UniProt Q00613); assay: ATG_HSE_CIS: Attagene CIS-FACTORIAL HepG2 Assay for human Heat Shock Transcription Factor 1 (HSE) (AID 2282953); conditions: HepG2 HSE cis-reporter, Attagene RNA transcription; actives raise or lower the signal
Summary of the method: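 Cells were transfected with cis-element-driven reporter constructs, dosed for 24 h, then total RNA was reverse-transcribed and reporter cDNA amplified, FAM-labelled and digested with HpaI. Fragments were resolved by capillary electrophoresis; gain or loss was fitted against DMSO.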

[15] = ATG_MRE_CIS: Attagene CIS-FACTORIAL HepG2 Assay for human Metal Responsive Element (MRE) (AID 2282954); conditions: HepG2 MRE cis-reporter transcription, Attagene multiplex; actives raise or lower the signal
Summary of the method: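 After a 24 h chemical exposure, transiently transfected HepG2 cells yield RNA whose reporter sequences are amplified, FAM-labelled and sized by capillary electrophoresis. Curves are fitted bidirectionally relative to DMSO.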

[16] = ATG_E_Box_CIS: Attagene CIS-FACTORIAL HepG2 Assay for human Enhancer Box (E-box) (AID 2282936); conditions: HepG2 E-box cis-reporter transcription, actives raise or lower the signal
Summary of the method: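 DMSO served as negative control and baseline for bidirectional fitting. Human hepatoma HepG2 cells, transiently transfected with cis-reporter constructs, were dosed 24 h; reporter mRNA read by RT-PCR and capillary electrophoresis.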

[17] = ATG_GLI_CIS: Attagene CIS-FACTORIAL HepG2 Assay for human Zinc Finger Protein GLI1 (AID 2282945); conditions: HepG2, Attagene cis-factorial reporter mRNA, GLI element; actives raise or lower the signal
Summary of the method: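 Bidirectional curve fits relative to DMSO, using reporter mRNA levels from RT-PCR plus capillary electrophoresis. Cells were HepG2 transiently carrying cis-regulated reporter constructs, harvested 24 h after dosing.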

[18] = ATG_M_06_CIS: Attagene CIS-FACTORIAL HepG2 Assay for M06 Transcription Factor (Internal Marker) (AID 2282950); conditions: HepG2 Attagene CIS-FACTORIAL M06 internal marker reporter; actives raise or lower the signal
Summary of the method: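 Steps: transfect HepG2 with multiplexed cis-element reporter constructs; dose chemical 24 h; extract RNA with DNase treatment; reverse-transcribe, PCR-amplify, 6-FAM label, HpaI digest; separate fragments by capillary electrophoresis. Activity fitted both directions versus DMSO.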

[19] = ATG_PBREM_CIS: Attagene CIS-FACTORIAL HepG2 Assay for human Phenobarbital-responsive Enhancer Module (PBREM) (AID 2282955); conditions: HepG2 PBREM cis-reporter, Attagene multiplexed transcription; actives raise or lower the signal
Summary of the method: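 Endogenous transcription factors in human liver HepG2 cells drive a PBREM cis-element reporter, whose transcript level after 24 h treatment is quantified by RT-PCR with capillary electrophoresis; activity fitted in both directions against DMSO.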

[20] = molecular target: Hepatocyte nuclear factor 6 (Homo sapiens) (UniProt Q9UBC0); assay: ATG_HNF6_CIS: Attagene CIS-FACTORIAL HepG2 Assay for human Hepatocyte Nuclear Factor 6 (HNF6) (AID 2282952); conditions: HepG2 Attagene cis-factorial HNF6 reporter transcription; actives raise or lower the signal
Summary of the method: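 HepG2 cells transiently transfected with cis-element-driven multiplexed reporter units measuring endogenous transcription factor activity. After 24 h exposure, reporter mRNA quantified by RT-PCR, FAM-labelled fragments and capillary electrophoresis; bidirectional fitting versus DMSO.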

Measured: AC50

Sequence of Hepatocyte nuclear factor 6 (Homo sapiens) (Q9UBC0 whole entry, looked up, the tested form may be a part): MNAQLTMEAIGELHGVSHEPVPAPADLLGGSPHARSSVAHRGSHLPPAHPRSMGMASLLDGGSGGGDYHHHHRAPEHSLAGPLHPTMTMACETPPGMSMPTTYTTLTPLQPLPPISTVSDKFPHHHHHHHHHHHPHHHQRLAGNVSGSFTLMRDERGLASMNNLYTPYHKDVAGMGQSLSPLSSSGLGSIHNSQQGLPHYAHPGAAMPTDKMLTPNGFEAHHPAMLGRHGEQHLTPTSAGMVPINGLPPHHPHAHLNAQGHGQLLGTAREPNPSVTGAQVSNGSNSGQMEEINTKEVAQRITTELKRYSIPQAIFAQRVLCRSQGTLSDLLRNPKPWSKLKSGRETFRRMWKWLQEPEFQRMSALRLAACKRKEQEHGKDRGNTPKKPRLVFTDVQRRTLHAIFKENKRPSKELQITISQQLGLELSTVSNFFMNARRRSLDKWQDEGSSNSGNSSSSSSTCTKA
Sequence of Hepatocyte nuclear factor 3-beta (Homo sapiens) (Q9Y261 whole entry, looked up): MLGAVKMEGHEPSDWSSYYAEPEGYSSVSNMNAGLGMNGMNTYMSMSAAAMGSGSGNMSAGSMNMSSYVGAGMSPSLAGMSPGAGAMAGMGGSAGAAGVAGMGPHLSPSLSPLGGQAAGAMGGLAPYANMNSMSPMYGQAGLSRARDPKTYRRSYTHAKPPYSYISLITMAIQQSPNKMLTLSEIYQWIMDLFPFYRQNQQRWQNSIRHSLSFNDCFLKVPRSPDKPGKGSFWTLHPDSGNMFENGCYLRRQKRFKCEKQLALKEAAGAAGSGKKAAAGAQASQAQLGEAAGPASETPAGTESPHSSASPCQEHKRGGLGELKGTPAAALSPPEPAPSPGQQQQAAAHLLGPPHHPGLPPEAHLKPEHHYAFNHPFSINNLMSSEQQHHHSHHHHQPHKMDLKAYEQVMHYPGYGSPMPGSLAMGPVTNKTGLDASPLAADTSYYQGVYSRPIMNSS
Sequence of Bile acid receptor (Homo sapiens) (Q96RI1 whole entry, looked up, the tested form may be a part): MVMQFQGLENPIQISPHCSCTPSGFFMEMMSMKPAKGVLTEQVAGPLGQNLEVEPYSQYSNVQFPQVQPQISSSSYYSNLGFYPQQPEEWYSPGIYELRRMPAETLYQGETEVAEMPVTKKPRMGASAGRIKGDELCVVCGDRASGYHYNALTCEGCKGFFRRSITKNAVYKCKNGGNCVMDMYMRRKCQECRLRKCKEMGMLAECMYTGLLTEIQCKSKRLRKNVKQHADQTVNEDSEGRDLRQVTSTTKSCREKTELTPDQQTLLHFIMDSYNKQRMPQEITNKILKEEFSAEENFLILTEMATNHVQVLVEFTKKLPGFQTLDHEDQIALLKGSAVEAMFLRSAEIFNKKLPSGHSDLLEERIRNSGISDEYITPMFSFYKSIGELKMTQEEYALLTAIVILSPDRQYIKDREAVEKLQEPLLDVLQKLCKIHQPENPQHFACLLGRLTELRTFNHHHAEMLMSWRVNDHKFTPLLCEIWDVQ
Sequence of Heat shock factor protein 1 (Homo sapiens) (Q00613 whole entry, looked up, the tested form may be a part): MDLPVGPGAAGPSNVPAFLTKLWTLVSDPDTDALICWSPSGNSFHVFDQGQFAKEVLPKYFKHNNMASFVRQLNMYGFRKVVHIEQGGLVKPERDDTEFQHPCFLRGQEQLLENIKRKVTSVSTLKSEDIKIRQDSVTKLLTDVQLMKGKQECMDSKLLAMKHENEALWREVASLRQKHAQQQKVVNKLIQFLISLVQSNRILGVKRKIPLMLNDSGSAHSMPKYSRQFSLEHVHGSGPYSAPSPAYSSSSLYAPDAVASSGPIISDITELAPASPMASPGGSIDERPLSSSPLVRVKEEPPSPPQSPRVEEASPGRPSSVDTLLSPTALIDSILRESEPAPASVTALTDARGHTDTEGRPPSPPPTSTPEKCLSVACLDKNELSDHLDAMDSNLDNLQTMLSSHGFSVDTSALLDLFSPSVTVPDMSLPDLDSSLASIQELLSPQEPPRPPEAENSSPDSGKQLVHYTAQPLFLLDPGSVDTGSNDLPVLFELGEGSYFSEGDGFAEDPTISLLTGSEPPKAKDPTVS
Sequence of Hypoxia-inducible factor 1-alpha (Homo sapiens) (Q16665 whole entry, looked up, the tested form may be a part): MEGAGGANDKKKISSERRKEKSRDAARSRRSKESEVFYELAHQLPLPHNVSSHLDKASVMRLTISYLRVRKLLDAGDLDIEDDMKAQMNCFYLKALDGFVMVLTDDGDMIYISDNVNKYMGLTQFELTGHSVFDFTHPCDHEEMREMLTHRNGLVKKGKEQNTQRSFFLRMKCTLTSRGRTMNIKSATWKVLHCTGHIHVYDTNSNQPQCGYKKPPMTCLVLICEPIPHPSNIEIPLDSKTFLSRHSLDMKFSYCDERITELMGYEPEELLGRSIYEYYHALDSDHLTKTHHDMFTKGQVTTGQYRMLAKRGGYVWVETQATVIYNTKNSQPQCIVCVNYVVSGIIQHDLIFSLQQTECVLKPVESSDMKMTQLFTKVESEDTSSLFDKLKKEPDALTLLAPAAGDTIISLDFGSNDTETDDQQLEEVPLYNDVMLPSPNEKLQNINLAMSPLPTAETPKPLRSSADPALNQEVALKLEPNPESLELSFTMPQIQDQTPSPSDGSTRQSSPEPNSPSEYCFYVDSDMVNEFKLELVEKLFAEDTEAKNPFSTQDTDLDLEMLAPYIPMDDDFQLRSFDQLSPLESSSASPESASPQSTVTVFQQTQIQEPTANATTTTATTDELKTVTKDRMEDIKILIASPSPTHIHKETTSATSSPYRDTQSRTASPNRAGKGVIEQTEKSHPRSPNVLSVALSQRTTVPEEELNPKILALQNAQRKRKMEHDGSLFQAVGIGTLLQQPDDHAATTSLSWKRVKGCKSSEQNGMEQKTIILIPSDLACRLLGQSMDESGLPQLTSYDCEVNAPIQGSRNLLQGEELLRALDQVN

Oc1c(Cl)c(Cl)c(Cl)c(Cl)c1Cl
inactive: [1] | [2] | [3] | [4] | [5] | [6] | [7] | [8] | [9] | [10] | [11] | [12] | [13]
active: [2] 29.4 µM and 11.2 µM | [4] 13.4 µM | [5] 21.5 µM | [7] 33.6 µM | [11] 78.7 µM and 51 µM | [13] 3.43 µM and 20.6 µM | [14] 31.5 µM and 75.4 µM and 142 µM | [15] 50 µM and 40.9 µM and 78.8 µM

CCCCCCCCOC(=O)c1ccccc1C(=O)OCCCCCCCC
inactive: [16] | [2] | [3] | [4] | [5] | [6] | [7] | [8] | [17] | [9] | [11] | [12] | [18] | [14] | [15]
active: [13] 40.1 µM

O=C(N[C@H]1CN2CCC1CC2)c1cc2ccoc2cn1
active: [11] 82.4 µM
inactive: [16] | [2] | [3] | [4] | [5] | [6] | [7] | [8] | [17] | [12] | [18] | [13] | [14] | [15] | [19]

CN(C)CCO
inactive: [16] | [2] | [3] | [4] | [5] | [6] | [7] | [8] | [17] | [11] | [12] | [18] | [13] | [14] | [15] | [19]

Clc1ccc(C(c2ccccc2Cl)C(Cl)(Cl)Cl)cc1 (stereo unspecified)
inactive: [16] | [2] | [3] | [5] | [6] | [7] | [8] | [17] | [10] | [11] | [12] | [13] | [20] | [14] | [15] | [19]
active: [4] 874 nM [middle of 4 runs] | [6] 135 µM | [11] 70.5 µM and 82.3 µM | [13] 18.4 µM | [14] 50.7 µM and 94.6 µM | [15] 70.5 µM and 36.9 µM

CCCN(CCC)N=O
active: [4] 46.4 µM
inactive: [16] | [1] | [2] | [3] | [5] | [6] | [7] | [8] | [11] | [12] | [13] | [20] | [14] | [15]
